# Records with an inconclusive call do not appear. Calls of active or inactive are those of the source. The call rests on the fitted dose curve; in most records, active means well fitted inhibition curve with a large enough effect; inconclusive means small, poorly fitted or top-dose-only effect; inactive means flat fitted curve, though single readings scatter.
# Assay: P-glycoprotein substrates identified in KB-8-5-11 adenocarcinoma cell line, qHTS therapeutic library screen (AID 1346987); further: nearly all actives have a fitted effect of over 65% in size
# Conditions: KB-8-5-11 (P-gp overexpressing) viability, CellTiter-Glo, 72 h; series mostly up to 44.5 µM; activity change, negative = cytotoxicity: at the top concentration
# In short: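 Luminescence from CellTiter-Glo, read 5 min after addition, quantified survival of KB-8-5-11 (P-gp-overexpressing) cells exposed to compounds for 72 h. AC50 was derived from concentration-response curves.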
# On the % scale 0 is the no-effect control and ±100 the full control effect; potency means the concentration at half of the fitted maximal effect.
Structure (SMILES),"activity change, negative = cytotoxicity",Potency,outcome
C[C@@H]1O[C@@H](O[C@H]2[C@H](OC(=O)C34CCC5(C)C(=CCC6C7(C)CC(O)C(O[C@@H]8O[C@H](C(=O)O)[C@@H](O)[C@H](O)[C@H]8O)C(C)(C(=O)O)C7CCC65C)C3CC(C)(C)CC4O)O[C@H](C)[C@@H](O)[C@@H]2O)[C@H](O)[C@@H](O[C@@H]2OC[C@](O)(CO)[C@H]2O[C@@H]2O[C@H](CO)[C@@H](O)[C@H](O)[C@H]2O)[C@H]1O (some centres undefined),5.75% [at 9.29 µM] (inactive),,
CON(C)C(=O)N1N=C(c2cc(F)ccc2F)S[C@@]1(CCCN)c1ccccc1,,164 nM (active),
C[C@@H]1C[C@H](O[C@@H]2O[C@H](CO[C@@H]3OC[C@](O)(CO)[C@H]3O)[C@@H](O)[C@H](O)[C@H]2O)CC(C)(C)[C@H]1/C=C/[C@@H](C)O,,,inactive [at 17.3 µM]
CC1(C)C[C@H]2C3=CCC4[C@@]5(C)CC[C@H](O[C@H]6O[C@H](C(=O)O)[C@@H](O)[C@H](O)[C@H]6O[C@H]6O[C@H](CO)[C@@H](O)[C@H](O)[C@H]6O[C@@H]6O[C@H](CO)[C@@H](O)[C@H](O)[C@H]6O)[C@](C)(CO)C5CC[C@@]4(C)[C@]3(C)CC[C@@]2(C)[C@H](O[C@@H]2OC[C@H](O)[C@H](OC3O[C@H](CO)[C@@H](O)[C@H](O)[C@H]3O)[C@H]2O)[C@@H]1O (some centres undefined),,,inactive [at 9.29 µM]
